Lassa entry inh: blocks Lassa virus binding to or entry into cells; Lassa virus pseudotype entry inhibition, cell reporter; Potency, µM (doses to about 37.9 µM), actives largely listed as inhibitors; hit rate 1.2% among 300,000; AID 540256; calls by dose curve; tested in HEK293 cells; note: nearly all actives have a fitted effect of over 50% in size
FMDV inh: foot and mouth disease virus antiviral activity | FMDV antiviral cell-based qHTS | Potency, µM (highest dose often 57.9 µM), hits mostly inhibitors | hit rate 1.2% among 410,000; calls by dose curve; tested in HEK293T cells; note: read-out not given here; nearly all actives have a fitted effect of over 45% in size
CHX counter: counter-screen hit for Shiga toxin inhibitors, cycloheximide; cell reporter, cycloheximide protein synthesis inhibition counterscreen; max response, %; hit rate 12% among 300,000; AID 2314; in the data active = max response mostly above about 13%, no sharp cut-off; inactive = mostly below about 14%; note: read at 38.3 µM for the half of the compounds with a filed dose
Marburg entry inh: blocks Marburg virus binding to or entry into cells. Marburg virus pseudotyped entry inhibition, cell reporter. AID 540276. hit rate 1.8% among 300,000. Potency, µM (doses to about 37.8 µM), usual class: inhibitors; calls by dose curve; tested in HEK293 cells
HCV inh: inhibitors of hepatitis C virus infection; Huh7.5.1 HCVcc-Cre infection, luciferase reporter, 44 h; Potency, µM (titrated, usually from 41.8 µM), most hits filed as inhibitors; hit rate 3.4% among 340,000; AID 651820; active = well fitted inhibition curve with a large enough effect; inconclusive = small, poorly fitted or top-dose-only effect, or another doubt; inactive = no such curve, though single readings can be large or run the other way
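Infectious HCV cell culture screen: compound-treated cells (1,000/well, pre-plated 4 h) are infected with HCVcc-Cre at roughly 0.5 moi and grown 44 h. Infection is quantified by luciferase signal after 15 min substrate incubation at room temperature.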
Shiga toxin inh: Shiga toxin inhibition; Vero cells, Shiga toxin protein synthesis inhibition reporter; inhibition, % at 38.7 µM; hit rate 9.2% among 290,000; AID 2315; in the data active = inhibition mostly above about 28%, no sharp cut-off; inactive = mostly below about 43%
Large screens that a line does not name were inactive; ! = a repeat was not active. A selection: hits, their analogues and other compounds. The true share with any hit is near 13%.

CN1CCN(NC(=O)c2cc(-c3ccc(Br)s3)nc3ccccc23)CC1	Lassa entry inh inconclusive, Marburg entry inh inconclusive, HCV inh 10µM
O=C(/C(=C\c1ccccc1)c1nc2ccccc2[nH]1)c1ccc(Cl)cc1	Lassa entry inh inconclusive, FMDV inh inconclusive, CHX counter 19, Marburg entry inh inconclusive, HCV inh inconclusive, Shiga toxin inh 21
CCOC(=O)c1cc(C)sc1NC(=S)Nc1ccccc1	Lassa entry inh inconclusive, Marburg entry inh inconclusive
Cc1nc(C(C)NC(=O)c2cc(COc3ccc(C)c(C)c3)on2)c(C)s1 (stereo not given)	CHX counter 41.5, HCV inh inconclusive, Shiga toxin inh 125.1 (no result: Lassa entry inh, Marburg entry inh)
O=[N+]([O-])c1cccc(-c2ccc(/C=N/NC(=S)Nc3ccccc3)o2)c1	CHX counter 14
Cc1ccc(NC(=O)CCCc2c[nH]c3ccccc23)nc1	none (no result: Lassa entry inh, Marburg entry inh)
CNC(=O)Cn1ncc2c(C)n(Cc3ccc(C)cc3)c(C)c2c1=O	none
O=C(/C(=C/c1ccc(Cl)cc1)c1nc2ccccc2[nH]1)c1cccs1	FMDV inh inconclusive, CHX counter 62, HCV inh 11µM (no result: Lassa entry inh)
COc1ccc(C(C)(C)C)cc1NC(=O)c1ccc2ncsc2c1	CHX counter 27.0, HCV inh inconclusive, Shiga toxin inh 72.3
Cc1nc(NCC2CC2)c2nnn(Cc3ccccc3)c2n1	Marburg entry inh inconclusive, HCV inh inconclusive
O=C(O)c1ccc(CN(Cc2ccccc2)S(=O)(=O)c2ccc(Cl)cc2)cc1	Lassa entry inh inconclusive
COc1ccc(NC(=O)OC(C)C)cc1	Lassa entry inh inconclusive, CHX counter 29, Marburg entry inh inconclusive, Shiga toxin inh 68
COc1ccccc1-c1c(-c2ccc(O)cc2O)n[nH]c1C(F)(F)F	FMDV inh 15.8µM, HCV inh inconclusive (no result: Lassa entry inh, Marburg entry inh)
CC(Sc1nc2ccccc2c(=O)n1C)C(=O)Nc1ccc2c(c1)OCCO2 (stereo not given)	FMDV inh inconclusive, HCV inh 10µM (no result: Lassa entry inh, CHX counter, Marburg entry inh, Shiga toxin inh)
COc1ccc(-c2cc(-c3ccccc3)nc(N3CCCC3)n2)cc1OC	HCV inh 3.5µM
COc1cccc(C=Nc2ccc(N3CCOCC3)cc2)c1O	none (no result: Lassa entry inh, Marburg entry inh)
COC(=O)c1scc(S(=O)(=O)C(C)C)c1N/N=C(\C#N)C(=O)c1ccc(Cl)cc1	FMDV inh inconclusive, HCV inh inconclusive (no result: Lassa entry inh, Marburg entry inh)
Cc1ccc(C(=O)O/N=C(\c2ccccc2)c2ccncc2)cc1	Marburg entry inh inconclusive
COc1cc2ncn(-c3cc(OCCc4ccccc4)c(C(N)=O)s3)c2cc1OC	Lassa entry inh 17.7µM (no result: FMDV inh, CHX counter, Marburg entry inh, HCV inh, Shiga toxin inh)
CNc1cc(N2CCCCCC2)ccc1[N+](=O)[O-]	none (no result: FMDV inh)
CCN(CC)S(=O)(=O)c1cccc(C(=O)Nc2nc3cc4c(cc3s2)OCCO4)c1	Lassa entry inh inconclusive, FMDV inh 12.6µM, Marburg entry inh 18.3µM, HCV inh 2.24µM
CCC1CN(CCNC(=O)c2ccc(C#CC(C)(C)O)cc2)Cc2cc(OC)ccc2O1 (stereo not given)	none (no result: Lassa entry inh, CHX counter, Marburg entry inh, HCV inh, Shiga toxin inh)
CCOC(=O)OC[C@H]1O[C@H](C#Cc2ccc(C)cc2C)C=C[C@@H]1OC(=O)OCC	none (no result: Lassa entry inh, FMDV inh, CHX counter, HCV inh, Shiga toxin inh)
COc1ccc(NC(=O)c2ccccc2NC(=O)c2cccs2)cc1	HCV inh inconclusive
Cc1cc(O)c(-c2cc(O)c(C)cc2O)cc1O	FMDV inh inconclusive, CHX counter 10.3, HCV inh inconclusive (no result: Lassa entry inh, Marburg entry inh)
CCOC(=O)C1CCCN(Cc2cccc(Cl)c2)C1 (stereo not given)	none
CC(=O)C1=C(C)NC(=O)NC1c1cccc(O)c1 (stereo not given)	none
COCCNC(=O)Cn1cnc2sc(C)c(S(=O)(=O)N3CCN(c4ccccc4OC)CC3)c2c1=O	Marburg entry inh inconclusive
Cc1nn(C)c(C)c1CCC(=O)NC1CC(C)(C)Cc2c1cnn2-c1ccccc1 (stereo not given)	none
O=C(NCC1CCCO1)c1ccc(-c2cccc(C(F)(F)F)c2)o1 (stereo not given)	none (no result: Lassa entry inh, Marburg entry inh)
COc1ccc(Nc2ccc([N+](=O)[O-])cn2)cc1	CHX counter 37, Shiga toxin inh 38
Cc1cccn2cc(-c3ccccc3)nc12	Lassa entry inh inconclusive, CHX counter 52, Marburg entry inh inconclusive, Shiga toxin inh 64
CC1CCCCN1C(=O)c1cc(-c2ccc3c(c2)OCO3)on1 (stereo not given)	Lassa entry inh inconclusive, CHX counter 36.1, Marburg entry inh inconclusive, Shiga toxin inh 88.9
COc1ccc(-n2nc(C)c3sc(C)nc3c2=O)cc1	CHX counter 9.6
Cn1c(N)c(S(=O)(=O)c2ccc(Br)cc2)c2nc3ccccc3nc21	Marburg entry inh 6.3µM
CC(NC(=O)CN(c1ccccc1F)S(C)(=O)=O)c1ccccc1 (stereo not given)	none
Fc1ccccc1CN1CCN(c2ncccn2)CC1	none
CCc1cccc(NC(=O)c2ccc(NC(=O)N3CCSc4ncccc43)cc2)c1	FMDV inh 28.2µM (no result: CHX counter, Marburg entry inh, HCV inh, Shiga toxin inh)
O=C(O)c1ccc(NC2=C/C(=N/S(=O)(=O)c3ccccc3)c3ccccc3C2=O)cc1	Lassa entry inh 7.1µM, FMDV inh 11µM, Marburg entry inh 4µM, HCV inh 6.3µM
O=C(O)c1cccc(S(=O)(=O)Nc2ccccc2C(=O)NCCc2ccccc2)c1	CHX counter 28.9, Marburg entry inh inconclusive, Shiga toxin inh 46.0
O=C(Nc1ccc2c(c1)OCO2)c1cc(C2CC2)on1	CHX counter 34, Shiga toxin inh 52 (no result: Lassa entry inh, Marburg entry inh)
Cc1csc(NC(=O)c2cnccn2)n1	CHX counter 45
COc1ccc2[nH]c(=O)c(CN(CC3CCCO3)C(=S)Nc3ccccc3)cc2c1 (stereo not given)	HCV inh inconclusive (no result: Lassa entry inh, Marburg entry inh)
CCOc1ccc(CCNC(=O)CSc2nc3ncc(Cl)cc3[nH]2)cc1OCC	none
O=C(Cc1cccs1)NC1CC(=O)N(c2ccc(Cl)cc2)C1 (stereo not given)	none (no result: CHX counter, Marburg entry inh, HCV inh, Shiga toxin inh)
C[n+]1c(-c2ccccc2)cc(-c2ccc(O)cc2)cc1-c1ccccc1	none
O=C(NCc1cccnc1)c1cc(-c2cccs2)on1	CHX counter 59.5, Shiga toxin inh 36.8 (no result: Lassa entry inh)
Cn1c(=O)c2c(nc(OCCc3ccccc3)n2C)n(C)c1=O	none
CCOc1ccc(NC(=O)CC2SC(=O)N(c3ccccc3)C2=O)cc1 (stereo not given)	CHX counter 20.7, Shiga toxin inh 43.8
COc1cc(C(F)(F)F)ccc1C(=O)NCCc1ccco1	CHX counter 68.2, Shiga toxin inh 80.1 (no result: Lassa entry inh, Marburg entry inh)
Cn1ccnc1SCCNC(=O)CCc1nnc(CCCCc2ccccc2)o1	Shiga toxin inh 23
COc1ccccc1-c1noc(-c2ccco2)n1	Lassa entry inh inconclusive, CHX counter 51, Marburg entry inh inconclusive, Shiga toxin inh 80
O=C(CSc1nnc(-c2ccc3c(c2)OCCO3)o1)NC1CCCCC1	none (no result: Lassa entry inh, FMDV inh, Marburg entry inh, HCV inh)
CCOc1ccc(CCN2C(=O)C(=O)N([C@@H](Cc3ccccc3)CN3CCC[C@H]3CN3C(=O)C(=O)NC[C@@H]3Cc3ccc(O)cc3)C[C@@H]2CC(C)C)cc1	none (no result: Lassa entry inh, CHX counter, Marburg entry inh, HCV inh, Shiga toxin inh)
CCC(Sc1nc(N)c(NC(=O)c2ccco2)c(=O)[nH]1)C(=O)O (stereo not given)	none
O=C(NCC1CC1(Cl)Cl)Nc1ccc(Cl)c(Cl)c1 (stereo not given)	Lassa entry inh inconclusive, Marburg entry inh inconclusive, HCV inh inconclusive, Shiga toxin inh 94.3
COc1ccc(CNC(=O)C(C)n2nc(C)c3c(C)n(-c4ccc(C)cc4)nc3c2=O)cc1 (stereo not given)	FMDV inh inconclusive, HCV inh inconclusive
CCCN(CC(=O)Nc1cc(C)on1)S(=O)(=O)c1cccc(C(F)(F)F)c1	none
Cc1cccc(CC(C)NC(=O)c2cc(COc3ccc(C)c(C)c3)on2)n1 (stereo not given)	CHX counter 77.1, HCV inh inconclusive, Shiga toxin inh 97.8
C=CCn1c(=S)[nH]c2nc3c(cc2c1=O)CCCC3	CHX counter 29, HCV inh inconclusive, Shiga toxin inh 29 (no result: FMDV inh)
O=C(Cn1nnc2ccccc21)OCC(=O)c1ccc(Cl)cc1	none (no result: Lassa entry inh, FMDV inh, Marburg entry inh, HCV inh)
